In PubChem BioAssay AID1259240 (Keith Lab, Institute of Cancer Science, University of …, 2017):
Unmarked numbers belong to inactive results. Active and inactive are the calls of the source. Cut-off read from the data, not from the text of the source: active = fold change mostly below about -2 (no sharp cut-off); inactive = mostly above about -1.8.

assay: TERT promoter activity modulators, primary screen, cell-based, luciferase reporter, human (AID 1259240); conditions: A2780 TERT promoter luciferase reporter, 16 h; at 20 µM, fold versus average of vehicle-only wells

SMILES | fold change | outcome
CC(C)NC(=O)Cn1ncc2c3ccccc3n(C)c2c1=O | 1.04 | –
NC(=O)c1c(NC(=O)CN2C(=O)c3ccccc3S2(=O)=O)sc2c1CCCC2 | 1.23 | –
CSc1ccc(/C=c2\sc3nc(-c4ccco4)nn3c2=O)cc1 | -1.12 | –
O=C(CSc1ncnc2ccccc12)NC1CCCCC1 | 1.03 | –
Cc1oc2cc(OC(=O)N3CCOCC3)ccc2c(=O)c1Oc1ccccc1Br | -1.46 | –
O=C(CSc1ncnc2ccccc12)N1CCCc2ccccc21 | -1.11 | –
CCN1C(=O)/C(=c2\sc3nc(-c4cccc(C)c4)nn3c2=O)c2cc(Br)ccc21 | -1.02 | –
COCCn1c(SCC(=O)Nc2nnc(C)s2)nc2c(c1=O)SC(C)C2 (centres undefined) | 1.17 | –
O=C(CC1(CC2=NS(=O)(=O)c3ccccc3N2)CCCC1)NCc1ccccc1 | -1.27 | –
CC1CCC[C@@H](C)N1C(=O)Cc1ccc(NC2=NC3CS(=O)(=O)CC3S2)cc1 (some centres undefined) | -1.64 | –
COCCn1c(SCC(=O)Nc2cc(C)on2)nc2c(c1=O)SC(C)C2 (centres undefined) | -1.21 | –
COc1ccc(C2C3C(=O)N(C(C)C)C(=O)C3ON2c2ccc(Cl)cc2)cc1 (centres undefined) | -1.62 | –
N=c1n(CCN2CCOCC2)c2ccccc2n1CC(O)c1ccco1 (centres undefined) | -2.53 (active) | –
Cc1nnc2ccc(N3CCC(C(N)=O)(N4CCCCC4)CC3)nn12 | -1.03 | –
Clc1ccc(Nc2c(-c3c[nH]c4ccccc34)nc3cnccn23)cc1 | -1.4 | –
O=c1cc(CSc2nnnn2-c2ccccc2)nc2nc[nH]n12 | -2.26 (active) | –
COc1ccc(S(=O)(=O)NC(C)(C)C)cc1-c1nnc2c3ccccc3c(C)nn12 | -1.62 | –
C=CCOc1cccc(C2c3c(oc4ccccc4c3=O)C(=O)N2c2nc(C)c(C(C)=O)s2)c1 (centres undefined) | 1.02 | –
O=C(Cc1ccc(NC2=NC3CS(=O)(=O)CC3S2)cc1)N1CCc2ccccc2C1 (centres undefined) | 1.1 | –
Cc1csc(NC(=O)C2CCCN2S(=O)(=O)c2cccc3cccnc23)n1 (centres undefined) | -1.27 | –

SMILES | fold change | outcome
Cc1c(/C=C2/SC(=S)N(CC(=O)O)C2=O)c2ccccc2n1C | 1.33 | –
O=C1C(c2sc3ccccc3c2O)=Nc2c1ccc1ccccc21 | – | active
O=C(Nc1cccc(C(F)(F)F)c1)Nc1ccc2snnc2c1 | -1.55 | –
Cn1cnc2c(sc3nc(N4CCOCC4)c4c(c32)CC(C)(C)OC4)c1=O | 1.1 | –
CC(=O)N1CSCC1C(=O)N1CCN(c2ccc(N3CCOCC3)nn2)CC1 (centres undefined) | -1.03 | –
CN(Cc1ccco1)C(=O)c1ccc(CNc2c(N3CCCCC3)c(=O)c2=O)cc1 | -1.11 | –
CCOC(=O)N1CCC(Nc2c(N3CCN(c4ccccc4)CC3)c(=O)c2=O)CC1 | -1.05 | –
Clc1ccc2c(c1)C1CC(c3ccccc3)=NN1C(c1ccncc1)O2 (centres undefined) | -1.13 | –
COc1ccc(Cl)cc1Nc1nc(-c2c(C)nc3ncccn23)cs1 | -3.45 (active) | –
Cc1ccc(C)c(N2CCN(C(=O)CCCc3nnc4n5nc(C)nc5c5ccccc5n34)CC2)c1 | -1.04 | –
FC(F)(F)c1cccc2c1[nH]c1nc3ccccc3nc12 | -1.1 | –
O=C1SC(Nc2ccccc2F)C(=O)N1c1ccccc1 (centres undefined) | 1.65 | –
CCOC(=O)N1CCC(Nc2ccc3nncn3n2)CC1 | -1.14 | –
CCOC(=O)c1c(NC(=O)Nc2ccc(F)cc2)sc2c1CCN(C(=O)OCC)C2 | -1.41 | –
Cc1ccccc1Cn1nc(C)c(NC(=O)c2cc(C3CC3)on2)c1C | -1.04 | –
CCOC(=O)c1c(CN2CCOCC2)oc2ccc(OC)cc12 | -1.29 | –
O=C(CN1C(=O)COc2ccc(S(=O)(=O)N3CCOCC3)cc21)N1CCOCC1 | -2.24 (active) | –
COc1cc(OC)c(NC(=O)Nc2cc3sccc3n2C)cc1Cl | 1.13 | –
CCOc1ccc(/C=c2\sc3nc(=O)c(Cc4ccc(Cl)cc4)nn3c2=O)cc1OC | 1.07 | –
